High-throughput results from PubChem.
Hits are enriched below; roughly 1.6% of the tested compounds scored in any of these assays.
KCNQ2 enhance = potentiators of rat KCNQ2 potassium channel; B-score at 10 µM; CHO-K1 KCNQ2, FluxOR thallium flux fluorescence; hits give high values; AID 2239, 2010; Potassium voltage-gated channel subfamily KQT member 2 (Rattus norvegicus), O88943; 310,000 tested, 0.54% active;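 active means fluorescence ratio B-score at least 3 SD of library B-scores, with initial fluorescence B-score within 3 of them, cut at about 5.3 in these data; same plate scores as AID 2156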;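 further: B-score of peak minus minimum over baseline fluorescence ratio after K+ and Tl+ stimulus; positive B-score means potentiation of KCNQ2 with more thallium influx and brighter signal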
Target sequence (O88943 whole entry, looked up): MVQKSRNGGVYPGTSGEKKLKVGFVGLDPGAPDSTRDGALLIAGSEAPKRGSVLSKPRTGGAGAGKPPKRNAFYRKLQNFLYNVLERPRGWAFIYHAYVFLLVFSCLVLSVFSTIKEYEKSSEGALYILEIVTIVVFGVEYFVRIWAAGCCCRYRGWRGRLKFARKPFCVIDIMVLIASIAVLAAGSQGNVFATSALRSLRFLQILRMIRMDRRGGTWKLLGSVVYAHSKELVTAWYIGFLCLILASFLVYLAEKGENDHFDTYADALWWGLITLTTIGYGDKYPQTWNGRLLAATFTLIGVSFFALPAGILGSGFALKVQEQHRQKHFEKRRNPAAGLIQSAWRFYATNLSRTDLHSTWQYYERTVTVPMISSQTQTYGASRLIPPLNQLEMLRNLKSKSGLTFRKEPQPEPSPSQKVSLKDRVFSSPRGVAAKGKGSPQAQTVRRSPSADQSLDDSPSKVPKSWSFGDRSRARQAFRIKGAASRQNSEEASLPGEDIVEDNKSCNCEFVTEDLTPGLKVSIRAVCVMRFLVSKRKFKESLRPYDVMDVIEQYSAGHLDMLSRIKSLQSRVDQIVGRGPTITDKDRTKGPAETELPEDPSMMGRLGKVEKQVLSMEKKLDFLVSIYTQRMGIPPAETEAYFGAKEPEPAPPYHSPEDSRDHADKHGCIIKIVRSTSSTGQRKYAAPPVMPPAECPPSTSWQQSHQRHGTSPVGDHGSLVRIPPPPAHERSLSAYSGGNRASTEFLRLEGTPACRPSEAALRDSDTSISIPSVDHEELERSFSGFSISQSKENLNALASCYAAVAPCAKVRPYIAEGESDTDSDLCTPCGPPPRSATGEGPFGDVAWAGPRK
KCNQ2 block = rat KCNQ2 potassium channel inhibitors, primary screen, cell-based, CHO-K1, FluxOR thallium flux, B-score; 20 min; hits give low values; B-score at 10 µM; 310,000 tested, 1.1% active; Potassium voltage-gated channel subfamily KQT member 2 (Rattus norvegicus), O88943;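 active means fluorescence ratio B-score at most minus 3 library SDs, with starting brightness B-score within 2 library SDs, cut at about -5.5 in these data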
* = called active by the depositor; i = inactive; · = no result given.

SMILES | KCNQ2 enhance | KCNQ2 block
O=C(Nc1ccccc1N1CCCCC1)C1CCN(S(=O)(=O)c2cccc(C(F)(F)F)c2)CC1 | -6.9 | -6.9*
N#C/C(=C\c1ccc(Cl)cc1)c1n[nH]c(Cn2cncn2)n1 | · | i
COC(=O)C1=C(C)N(c2cccc(OC)c2)C(=O)/C1=C\c1ccco1 | -6.2 | -6.2*
NC(=O)C1CCN(C2=C(Cl)C(=O)c3ccccc3C2=O)CC1 | -12 | -12*
CCOC(=O)C(=O)c1c(-c2ccccc2)nc2ccccn12 | · | i
CCOC(=O)c1c(NC(=O)C2c3ccccc3Oc3ccccc32)sc(C(C)=O)c1C | -5.7 | -5.7*
COc1ccccc1/C=N/NC(=O)c1cc2c(ccc3ccccc32)o1 | -6.4 | -6.4*
CSc1nc2ccccc2cc1/C=C(\C#N)c1ccc(Cl)c(Cl)c1 | 0.14 | i
CCOC(=O)c1c(NC(=S)NC)sc2c1CC(C)(C)SC2 | 11* | i
CCN1C(c2ccccc2)C(C)C(=O)C(C)C1c1ccccc1 (centres undefined) | -8.4 | -8.4*
O=C(NNC(=S)NC(=O)c1ccc(Br)cc1)c1ccc([N+](=O)[O-])cc1 | 0.06 | i
O=c1ncc(F)c[nH]1 | · | i
CSc1ccc(C2Nc3ccccc3-c3cc(C)nn32)cc1 (centres undefined) | · | i
O=S(=O)([N-]c1nc2ccccc2nc1-[n+]1ccc(CCCc2ccccc2)cc1)c1cccs1 | · | i
COc1ccc(C(CC(=O)c2ccccc2)C2CCCCC2=O)cc1 (centres undefined) | -5.8 | -5.8*
CCC1(c2ccccc2)NC(=S)N(c2ccc(C)cc2)N1 (centres undefined) | 13* | i
O=C(NC(=S)N(CCc1ccccc1)CCc1ccccc1)c1ccco1 | 16* | i
COc1ccc(C(=O)Nc2cc(C(F)(F)F)ccc2-n2cnc3ccccc32)cc1 | · | i
Clc1ccc(-n2cnnn2)cc1 | 0.78 | i
COCC1CCN(C(=O)c2cc(COc3cccc4cnccc34)on2)CC1 | 1.3 | i
CC(=O)N1CCc2cc(Br)cc(S(=O)(=O)N3CCc4ccccc43)c21 | 0.88 | i
Cc1cc(C)c(NC(=O)Nc2ccccc2)c(Cl)c1 | 5.3* | i
O=C(CSc1ccsc1[N+](=O)[O-])Nc1cc(F)ccc1F | · | i
N#CCc1nc(-c2cc3ccccc3oc2=O)cs1 | 0.89 | i
Cc1nc(=S)c2ccccc2[nH]1 | 1.1 | i
SMILES | KCNQ2 enhance | KCNQ2 block
COc1ccc2c(c1)C1(C)CC(C)(C)N2C(=O)N1c1ccccc1 (centres undefined) | 2.1 | i
Cc1[nH]c2ccc(C(=O)N3CCN(c4cccc(Cl)c4)CC3)cc2c1C | -6.2 | -6.2*
Cc1cccc(N2CCN(C(=O)c3cc(S(=O)(=O)N(C)C)ccc3N3CCCC3)CC2)c1C | · | i
CC(=O)Sc1nc(-c2ccccc2)[nH]c1S(=O)(=O)c1ccc(C)cc1 | -11 | -11*
CCOC(=O)C1=C(CNCc2ccccc2Cl)NC(=O)NC1c1ccc2c(c1)OCO2 (centres undefined) | · | i
Cc1cc(C(=O)N/N=C2\CCCC(=O)C2)c2ccccc2n1 | 1.1 | i
CC(C)C(=O)N1CCN(c2ccccc2NC(=S)NC(=O)c2ccco2)CC1 | 0.68 | i
CN1CCC(OC(=O)c2ccc(Br)cc2)CC1 | 0.43 | i
Oc1ccc(C=Nc2ccc(N3CCOCC3)cc2)c(O)c1 | · | i
O=C(c1ccc2c(c1)OCO2)N(Cc1ccco1)C1(C(=O)NC2CCCCC2)CCCCC1 | -7.3 | -7.3*
CC(=O)NC(c1ccc(F)cc1)c1cccnc1 (centres undefined) | 0.02 | i
CC(=O)N1CCN(C(=O)c2ccc(OC3CCN(CCc4ccccc4)CC3)cc2)CC1 | 0.04 | i
CC(/C=N/NC(=O)c1ccccc1F)c1ccccc1 (centres undefined) | 0.73 | i
COc1ccc(N2CCC(CNC(=O)Nc3ccc(C)c(C)c3)C2)cc1 (centres undefined) | 1.2 | i
CSCCC(NC(=O)c1ccc(Cl)cc1Cl)C(=O)NCc1ccccn1 (centres undefined) | · | i
Cc1cccc(N2CCN(S(=O)(=O)c3c(C)[nH]c(C)c3C(=O)N3CCCC3)CC2)c1C | · | i
CCN(CC)C(=O)/C(=C\c1ccc(Br)cc1)NC(=O)c1ccccc1OC | -7.2 | -7.2*
CCC(C)n1c(=S)[nH]c2ccccc2c1=O (centres undefined) | 6.8* | i
CCOC(=O)N1CCN=C1SCc1ccc(Cl)c(Cl)c1 | · | i
Cc1cc(C)n(-c2nc3ccccc3c(=O)n2OCC(=O)N(C)C)n1 | 0.04 | i
CC1CC(C)CN(c2ccc(C(=O)NCc3ccc4c(c3)OCO4)cc2[N+](=O)[O-])C1 (centres undefined) | 8.9* | i
O=C(O)CSc1cc(C(=O)c2ccccc2O)cn2c(=O)c3c(-c4ccccc4)csc3nc12 | 1.9 | i
O=C(NC1CCCCCC1)c1ccc(S(=O)(=O)NCc2ccco2)cc1 | · | i
Cc1cccc(C(=O)NNC(=O)C(=O)NC(C)(C)C)c1 | 3.2 | i
O=C(CN1C(=O)NC2(CCc3ccccc32)C1=O)NCC(F)(F)F (centres undefined) | · | i
SMILES | KCNQ2 enhance | KCNQ2 block
O=C(c1c(F)cccc1F)N1CCN(c2ccccc2F)CC1 | 0.08 | i
CCOCCCNCc1ccc(OCc2ccccc2C)c(OC)c1 | 0.45 | i
CC(=O)C1C(c2cn(-c3ccccc3)nc2-c2cccs2)NC(=O)NC1(O)C(F)(F)F (centres undefined) | · | i
O=C(/C=C/c1cn(CC(O)CN2CCCCC2)c2ccccc12)c1ccccc1 (centres undefined) | -5.7 | -5.7*
Oc1ccc2ccccc2c1CNc1ccc(Br)cn1 | -6.2 | -6.2*
CC(C)(C)NC(=S)NC(=O)C12CCC3CC(CC(C3)C1)C2 | -5.7 | -5.7*
COc1cccc(NC(=O)c2cc(-c3ccco3)nc3ccccc23)c1 | · | i
O=C(COc1cccc2ccccc12)N/N=C/c1ccncc1 | 0.05 | i
Cc1c(O)c2cccnc2[nH]c1=O | 1.3 | i
Cc1ccc(S(=O)(=O)N(C)c2ccccc2C(=O)Nc2c(F)cccc2F)cc1 | -5.9 | -5.9*
CCCCCNC(=O)c1ccc2c(=O)[nH]c3c(C(=O)NCC4CCCO4)sc(=S)n3c2c1 (centres undefined) | -5.7 | -5.7*
Cc1occc1C(=O)NC(C)CCc1ccccc1 (centres undefined) | 0.55 | i
CCOC(=O)/C=C1\Nc2ccccc2SC1=O | · | i
COc1cccc(N2CCN(C(=O)CN(c3cc(C)cc(C)c3)S(=O)(=O)c3c(C)noc3C)CC2)c1 | · | i
CCc1ccc(NC(=O)[C@H](Cc2c[nH]c3ccccc23)NC(=O)[C@@H]2Cc3ccccc3CN2)cc1 | · | i
CCCNC(=O)c1ccc(N2CCC3(CC2)CC(c2ccccc2)=NO3)c(NC(=O)c2ccc(Br)cc2)c1 | · | i
Cc1ccccc1Nc1nc(N)nc(CCl)n1 | · | i
CCC(=O)Nc1ccc(NC(=O)C23CC4CC(CC(C4)C2)C3)cn1 | · | i
